Hits are enriched below; roughly 10% of the tested compounds scored in any of these assays.
BAZ2B inh – blocks human BAZ2B | Potency, µM (series often up to 114 µM), for inactives: top-dose activity change, negative = inhibition, actives largely listed as inhibitors | AlphaScreen BAZ2B-H3K14Ac peptide displacement | 360,000 tested, 4.4% active | AID 504333; note: % is set by controls: 0 for no effect and ±100 for the full control effect; nearly all actives have a fitted effect of over 60% in size
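AlphaScreen luminescence quantifies BAZ2B engagement of H3K14Ac peptide; the protein and biotinylated peptide are both at 50 nM final, buffer PBS pH 7.4 with 0.01% Tween-20, all steps at room temperature.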
G9a inh – blocks human histone lysine methyltransferase G9a. 350,000 tested, 8.8% active. G9a H3K9 monomethylation, AlphaScreen, 2 h. AID 504332. Potency, µM (series often up to 102 µM), for inactives: at the highest dose activity, negative = inhibition, hits mostly inhibitors; note: % is set by controls: 0 for no effect and ±100 for the full control effect; nearly all actives have a fitted effect of over 75% in size
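Step 1: enzyme (final 20 nM) with compound, 15 min RT. Step 2: substrate peptide 500 nM and SAM 20 uM, 2 h RT. Step 3: anti-H3K9me1 antibody and AlphaScreen beads, 10 min, then plate read.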
GLS inh – glutaminase GLS (human) inhibition; GLS enzymatic activity, qHTS titration; Potency, µM (top dose mostly 45.5 µM), inactives show at the top dose activity change, negative = inhibition, usual class: inhibitors; 410,000 tested, 0.21% active; note: % is set by controls: 0 for no effect and ±100 for the full control effect
Target sequence (O94925 whole entry, looked up): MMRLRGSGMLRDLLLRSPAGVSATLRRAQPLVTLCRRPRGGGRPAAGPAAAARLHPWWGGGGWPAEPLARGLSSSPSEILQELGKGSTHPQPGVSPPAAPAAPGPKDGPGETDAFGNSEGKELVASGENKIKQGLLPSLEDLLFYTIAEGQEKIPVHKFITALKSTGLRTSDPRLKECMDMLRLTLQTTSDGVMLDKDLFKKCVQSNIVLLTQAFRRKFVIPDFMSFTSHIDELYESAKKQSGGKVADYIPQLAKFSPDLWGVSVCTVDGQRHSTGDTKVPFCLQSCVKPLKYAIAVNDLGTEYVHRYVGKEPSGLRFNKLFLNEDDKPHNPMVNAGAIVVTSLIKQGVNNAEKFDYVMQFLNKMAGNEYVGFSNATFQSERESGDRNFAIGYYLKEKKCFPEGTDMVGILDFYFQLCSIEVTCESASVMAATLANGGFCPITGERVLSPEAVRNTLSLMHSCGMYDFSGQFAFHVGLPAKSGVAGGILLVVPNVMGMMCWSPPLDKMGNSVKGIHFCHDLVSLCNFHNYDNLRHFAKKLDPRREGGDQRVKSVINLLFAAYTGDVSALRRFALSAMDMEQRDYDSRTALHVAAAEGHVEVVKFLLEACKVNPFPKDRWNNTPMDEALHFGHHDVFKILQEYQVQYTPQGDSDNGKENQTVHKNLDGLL
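Compounds were pin-transferred onto hKGA, after which L-glutamine (1 mM solution) and a detection mix of glutamate oxidase, HRP and Amplex Red were added. Initial and 30 min RT fluorescence reads were collected.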
HP1b binding inh – inhibitors of HP1-beta chromodomain binding to methylated histone tails | Potency, µM (doses to about 114 µM), for inactives: at the highest dose activity change, negative = inhibition, actives largely listed as inhibitors | 390,000 tested, 0.56% active | AlphaScreen HP1-beta / biotin-H3K9me3 peptide binding | AID 540317; note: nearly all actives have a fitted effect of over 70% in size
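Compound inhibition of the preformed complex between 50 nM HP1-beta and 50 nM biotinylated H3K9me3 peptide was read by AlphaScreen. Buffer was PBS pH 7.4 with 0.01% Tween-20. Incubations ran 30 min at room temperature, with 10 ug/mL donor/acceptor beads.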
JMJD2A Tudor – blocks the human JMJD2A Tudor domain; O75164; Potency, µM (top dose mostly 114 µM), for inactives: at the top dose activity change, negative = inhibition, actives largely listed as inhibitors; 390,000 tested, 4.4% active; AID 504339; AlphaScreen JMJD2A-Tudor / H3K4me3 peptide binding; note: % is set by controls: 0 for no effect and ±100 for the full control effect; nearly all actives have a fitted effect of over 50% in size
Numbers without * were called inactive; [ ] = remark or other dose. Calls come from the whole dose curve; as a rule, active = well fitted curve in the direction sought with a large enough effect; inconclusive = small, poorly fitted or top-dose-only effect, or another doubt; inactive = no such curve, though single readings can be large; an effect the other way counts as inactive or inconclusive. Potency is the fitted concentration of half-maximal effect.

`COc1ccc(C(=O)Nc2cc3c(cc2C(=O)O)OCCCO3)c(OC)c1` gave BAZ2B inh 0%, G9a inh 18%[59 µM], GLS inh -6%, HP1b binding inh 0% and JMJD2A Tudor -8%.
COc1ccc(C(=O)Oc2cc(/C=N/NC(N)=S)ccc2OC)cc1 was read as BAZ2B inh inconclusive, G9a inh 13%, GLS inh 9%, HP1b binding inh -2% and JMJD2A Tudor -34%.
Screening Cc1ccc(C2CC2c2n[nH]c(=S)n2-c2cccc(Cl)c2)cc1 (stereo unspecified) returned BAZ2B inh -39%, G9a inh 10µM*, GLS inh 11%, HP1b binding inh -9% and JMJD2A Tudor inconclusive.
CCCCC(=O)NC(=S)NNC(=O)CC was read as BAZ2B inh 18%, G9a inh 7.1µM*, GLS inh 6%, HP1b binding inh 51% and JMJD2A Tudor 7%[11.4 µM].
Screening Cc1ccc(S(=O)(=O)N2CCN(C(=O)COC(=O)CCOc3ccccc3)CC2)c(C)c1 returned BAZ2B inh 3%, G9a inh -18%[12.7 µM], GLS inh 5%, HP1b binding inh 16% and JMJD2A Tudor -18%.
`CC(=O)Nc1cccc(NC(=O)c2ccc(C(=O)Nc3cccc(NC(C)=O)c3)nc2)c1` gave BAZ2B inh -33%, G9a inh -10%, GLS inh 1%, HP1b binding inh 28% and JMJD2A Tudor -10%.
S=c1[nH]nc(C2CCCCC2)n1/N=C/c1ccc(Br)s1 was read as BAZ2B inh 10%, G9a inh 8.9µM*, GLS inh inconclusive, HP1b binding inh 26% and JMJD2A Tudor -22%.
Screening Cc1cc2c(s1)c1cnn(Cc3c(Cl)ccc(C)c3F)c(=O)c1n2C returned JMJD2A Tudor -27%.
`Cn1c(N)c(C(=O)Nc2c(Cl)cccc2Cl)sc1=S` gave BAZ2B inh -37%, G9a inh 50µM*, GLS inh -5%, HP1b binding inh -22% and JMJD2A Tudor -31%.
For O=C(COC(=O)/C=C/c1ccc([N+](=O)[O-])cc1)Nc1ccc(F)cc1 the results were BAZ2B inh 5%, G9a inh -9%[12.7 µM], GLS inh 1%, HP1b binding inh 2% and JMJD2A Tudor -22%.
`COc1ccc(/C(C)=N/NC(=O)c2ccc(N(C)C)cc2)cc1` gave BAZ2B inh -4%, GLS inh 30%, HP1b binding inh 30% and JMJD2A Tudor -13%.
c1ccc(-n2cnc3cc(NCc4cccs4)ccc32)cc1 was read as BAZ2B inh 50µM*, G9a inh -7%[2.33 µM], GLS inh -10%, HP1b binding inh -32% and JMJD2A Tudor 56µM*.
For COc1cc(/C=C2\C(=N)N3N=CSC3=NC2=O)ccc1OS(=O)(=O)c1ccccc1[N+](=O)[O-] the results were BAZ2B inh -14%, GLS inh -18%, HP1b binding inh -3% and JMJD2A Tudor -30%.
Screening CCN1C(=O)/C(=C2\SC(=S)N(c3c(C)n(C)n(-c4ccccc4)c3=O)C2=O)c2ccccc21 returned BAZ2B inh -1%, G9a inh inconclusive, GLS inh -5%, HP1b binding inh 16% and JMJD2A Tudor -4%.
`S=C(NCc1ccco1)Nc1ccc(Cl)cn1` gave BAZ2B inh inconclusive, G9a inh 8.9µM*, GLS inh -6%, HP1b binding inh 10% and JMJD2A Tudor -33%.
`Cc1noc(/C=C/c2cccnc2)c1[N+](=O)[O-]` gave BAZ2B inh -23%, G9a inh 45µM*, GLS inh -21%, HP1b binding inh 26% and JMJD2A Tudor -10%.
O=C(COC(=O)CNS(=O)(=O)c1cc(C(F)(F)F)ccc1Cl)NC1CC1 was read as GLS inh 8%, HP1b binding inh 23% and JMJD2A Tudor 2%.
CCc1nnc(NC(=O)c2c(O)c3cccc4c3n(c2=O)CC4)s1 was read as BAZ2B inh 3% and G9a inh -38%[12.7 µM].
Screening NNC(=O)Nc1cccc(C(F)(F)F)c1 returned BAZ2B inh -2%, G9a inh 15%, GLS inh -3%, HP1b binding inh 56% and JMJD2A Tudor -6%.
`O=C(c1ccc(CSc2nc3ccncc3[nH]2)cc1)N1CCCCC1` gave BAZ2B inh 79µM*, G9a inh 25µM*, GLS inh -5%, HP1b binding inh inconclusive and JMJD2A Tudor 20µM*.
`CCOc1ccc(N2C(=O)CNC2=S)cc1` gave BAZ2B inh -10%, G9a inh 8%, GLS inh inconclusive, HP1b binding inh 3% and JMJD2A Tudor -9%.
Screening Cc1[nH]n(-c2ccccc2)c(=O)c1C(c1ccccc1[N+](=O)[O-])C(C#N)C#N (stereo unspecified) returned BAZ2B inh inconclusive, G9a inh 28µM*, GLS inh -13%, HP1b binding inh 2% and JMJD2A Tudor inconclusive.
Screening COc1ccc(NC2CCCN(C(=O)c3ccccc3C(F)(F)F)C2)cc1 (stereo unspecified) returned BAZ2B inh inconclusive, G9a inh 40µM*, GLS inh -4%, HP1b binding inh -16% and JMJD2A Tudor -21%.
For NNC(=O)c1cncn1-c1ccc(F)cc1 the results were BAZ2B inh 50µM*, G9a inh 0%, GLS inh -2%, HP1b binding inh 57% and JMJD2A Tudor inconclusive.
Screening CN(CCOCCOc1ccc(F)cc1)Cc1ccccc1 returned BAZ2B inh 79µM*, G9a inh inconclusive, GLS inh 15%, HP1b binding inh inconclusive and JMJD2A Tudor 13µM*.
Screening COc1cccc(N(C(=O)c2snc(C(N)=O)c2N)C(C(=O)NCC2CCCO2)c2cccs2)c1 (stereo unspecified) returned BAZ2B inh -3%, G9a inh 35µM*, GLS inh 8%, HP1b binding inh -13% and JMJD2A Tudor -26%.
Screening Cc1ccc(S(=O)(=O)NC(=O)c2cc(C)n(-c3cc(S(=O)(=O)N4CCOCC4)ccc3N3CCCC3)c2C)cc1 returned BAZ2B inh -9%, G9a inh inconclusive, GLS inh 2%, HP1b binding inh -13% and JMJD2A Tudor -24%.
CN1CCN(C(c2ccc(F)cc2)c2sc3nc(-c4ccco4)nn3c2O)CC1 (stereo unspecified) was read as BAZ2B inh -5%, G9a inh -5%[59 µM], GLS inh -5%, HP1b binding inh 39% and JMJD2A Tudor 7%.
`O=C(Nc1nnc(-c2ccco2)o1)c1cccc(N2C(=O)CCC2=O)c1` gave BAZ2B inh 22µM*, G9a inh 16µM*, GLS inh 32%, HP1b binding inh -8% and JMJD2A Tudor 4.5µM*.

Bioassay records (PubChem)
